# Laboratory results as given in PubChem BioAssay (Tox21).
# “And” between values parts separate entries of the source, which are not always exact repeats. Equal entries are not always repeated. Results filed as inconclusive are left out. Where a call stands in place of a potency, no number is given. The source holds several records for some structures; these can differ, active in one and inactive in another. The source made the active and inactive calls. Calls follow the shape of the dose curve; as a rule, active = well fitted cell-killing curve with a large enough effect in the repeat runs; inconclusive = weak or mixed curves, or effect the other way; inactive = no such curve, though single readings can be large or run the other way.
# Assay: qHTS assay to identify small molecule agonists of the vitamin D receptor (VDR) signaling pathway - cell viability counter screen (AID 743224)
# Settings: VDR-bla HEK293T viability, CellTiter-Glo luminescence, 16 h; series mostly up to 62.6 µM; activity change, negative = cytotoxicity: at the top concentration
# Outline: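 Cytotoxicity counter screen: VDR-bla cells, 16 h compound exposure at 37C, 5% CO2; CellTiter-Glo luminescence, 30 min RT, same wells as bla read.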
# Also: nearly all actives have a fitted effect of over 50% in size.
# Potency is read from the fitted curve at half-maximal effect.
Compound,Potency,"activity change, negative = cytotoxicity"
C[C@]12CCC(=O)C=C1CC[C@@H]1[C@@H]2CC[C@]2(C)C(=O)CC[C@@H]12,inactive,
O=C(O)c1nc(Cl)ccc1Cl,inactive,
CC[N+](CC)(CC)CC,inactive,
CCOP(=S)(OCC)Oc1ccc2c(C)c(Cl)c(=O)oc2c1,inactive,
Cc1cc(-c2ccc(N)c(C)c2)ccc1N,inactive,
CCCCCC[n+]1ccccc1,39.3 µM (active) and 49.3 µM (active) and inactive,
C1CCC(NC2CCCCC2)CC1,inactive,
Nc1ccccc1,inactive,
CCCCCCn1cc[n+](C)c1,,-25.7% [at 81.1 µM] (inactive)
O=P1(N(CCCl)CCCl)NCCCO1 (configuration not stated),inactive,
COc1ccccc1N,inactive,
COP(=O)(OC)OC=C(Cl)Cl,inactive,

# Assay: qHTS assay to identify small molecule antagonists of the vitamin D receptor (VDR) signaling pathway - cell viability counter screen (AID 743225)
# Settings: VDR-bla HEK293T viability, CellTiter-Glo luminescence, 16 h; series mostly up to 61 µM; viability change, negative = cytotoxic: at the top concentration
# Outline: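 Luminescent cell viability (CellTiter-Glo) in VDR-bla HEK 293T cells after 16 h compound exposure at 37C in the presence of 3 nM final 1-alpha,25-dihydroxy vitamin D3.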
Compound,Potency,"viability change, negative = cytotoxic"
Cc1cc(Cl)ccc1OCC(=O)O,inactive,
CNC,inactive,
C[C@]12CCC(=O)C=C1CC[C@@H]1[C@@H]2CC[C@]2(C)C(=O)CC[C@@H]12,inactive,
O=C(O)c1nc(Cl)ccc1Cl,inactive,
CCn1cc[n+](C)c1C,inactive,
CCC[N+]1(C)CCCC1,inactive,
COCC(=O)N(c1c(C)cccc1C)C(C)C(=O)OC (configuration not stated),inactive,
CC[N+](CC)(CC)CC,inactive,
CCCn1cc[n+](C)c1,inactive,
O=C(O)CCl,inactive,
C[N+](C)(C)Cc1ccccc1,inactive,
CCCC[n+]1ccccc1C,inactive,
CCCC[n+]1ccccc1,inactive,
Oc1cccc2cccnc12,inactive and 8.71 µM (active),
CCOP(=S)(OCC)Oc1ccc2c(C)c(Cl)c(=O)oc2c1,inactive,
Cc1cc(-c2ccc(N)c(C)c2)ccc1N,inactive,
CCCCCC[n+]1ccccc1,inactive,
Nc1ccc(-c2ccc(N)cc2)cc1,inactive,
C1CCC(NC2CCCCC2)CC1,inactive,
OCCOc1ccccc1,inactive,
CCCC[N+]1(C)CCCC1,inactive,
Nc1ccccc1,inactive,
Cc1cc(Cl)ccc1N,inactive,
CCCCCCn1cc[n+](C)c1,,-4.5% [at 78.8 µM] (inactive)
O=c1[nH]c(=O)n(Cl)c(=O)n1Cl,inactive,
COc1ccc(N)cc1,inactive,
O=P1(N(CCCl)CCCl)NCCCO1 (configuration not stated),inactive,
COc1ccccc1N,inactive,
O=[N+]([O-])c1ccccc1O,inactive,
COP(=O)(OC)OC=C(Cl)Cl,inactive,
